# Assay results reported in PubChem BioAssay AID588323 (National Center for Advancing Translational Sciences (NCATS), 2011).
# Unmarked numbers belong to inactive results. Activity calls are given as the source filed them. The call rests on the fitted dose curve; in most records, active means well fitted curve in the direction sought with a large enough effect; inconclusive means small, poorly fitted or top-dose-only effect, or another doubt; inactive means no such curve, though single readings can be large or run the other way.
# Test: Confirmatory Assay to Find Inhibitors of T. brucei phosphofructokinase: Cytotoxictity in MRC5
# Details: cell viability; Potency: MRC5 cytotoxicity; series mostly up to 46.1 µM; activity change, negative = cytotoxicity: at the top concentration
# Excerpt: Various species of the protozoan family Trypanosomatidae are responsible for a range of serious human diseases in tropical and subtropical areas of the world. […] Many of the disorders caused by trypanosomatids are fatal if left untreated, but most currently used drugs are inefficient and toxic.
# Oxidative metabolism involving the mitochondrial tricarboxylic acid cycle and oxidative phosphorylation are repressed in these parasites, and recent RNA interference (RNAi) experiments have shown that even partial depletion of certain individual glycolytic enzymes can lead to the death of cultured parasites. One such glycolytic enzyme, phosphofructokinase (PFK), catalyzes the formation of fructose-1,6-bisphosphate (F1,6BP) and ADP from fructose-6-phosphate (F6P) and ATP, and in many metabolic circumstances makes an important contribution to the control of flux through the glycolytic pathway. As a specific glycolytic target, PFK is particularly attractive as it catalyzes the first irreversible step in glycolysis, and structural and kinetic studies have shown very substantial and essential differences from corresponding host enzymes, allowing for the discovery of parasite-selective inhibitors.
# Confirmed qHTS active compounds were tested for toxicity against the MRC-5 human lung fibroblast cell lines. This line havs historically been used as representative human cells in in vitro Trypanosoma assays, and so provide a relevant surrogate for human cells in testing Tb PFK inhibitor toxicity.
# NIH Chemical Genomics Center [NCGC]
# NIH Molecular Libraries Probe Centers Network [MLPCN]
# Assay Submitter (PI): Malcom Walkinshaw, University of Edinburg
# MRC5 cells were dispensed into white solid 1536-microwell plates in 5 uL media (high glucose DMEM, 10% FBS) with a Thermo Multidrop. The plates were incubated at 37 degrees Celsius for 2 hours, and subsequently treated with compounds using the Kalypsys pin tool, delivering 23 nL of test compounds to each well. The plates were then incubated for an additional 72 hours at 37 degrees Celsius. Cytotoxicity was assessed by adding 2.5 uL of Cell-Titer Glo (Promega, Madison, WI) via Multidrop, incubating at room temperature for 10 min and reading luminescence on the Perkin Elmer ViewLux using a 1 second exposure and 1x binning. DMSO-treated cells were included as negative control, while media-only wells were used as a positive control equivalent to 100% cell toxicity for the sake of data normalization.
Compound,"activity change, negative = cytotoxicity",Potency
Cc1cc(NS(=O)(=O)c2ccc(N(C)C(=O)Cc3ccc(Cl)c(Cl)c3)cc2)no1,-5.01%,
Cc1cc(NS(=O)(=O)c2ccc(NC(=O)Cc3ccc(Cl)c(Cl)c3)cc2)on1,-19.8%,
Cc1cc(NS(=O)(=O)c2ccc(NC(=O)Cc3ccccc3)cc2)no1,-5.92%,
Cc1cc(NS(=O)(=O)c2ccc(NC(=O)Cc3ccc(Cl)c(C(F)(F)F)c3)cc2)no1,-18.9%,
Cc1cc(NS(=O)(=O)c2ccc(NC(=O)Cc3ccc(Cl)cc3Cl)cc2)no1,-0.204%,
Cc1cc(N[S+](=O)([O-])c2ccc(NC(=O)Cc3ccc(Cl)nc3)cc2)no1,-2.33%,
Cc1cc(N(C)S(=O)(=O)c2ccc(NC(=O)Cc3ccc(Cl)c(Cl)c3)cc2)no1,,31.5 µM (active)
Cc1cc(NS(=O)(=O)c2cccc(NC(=O)Cc3ccc(Cl)c(Cl)c3)c2)no1,-9.42%,
Cc1cc(NS(=O)(=O)c2ccc(NS(=O)(=O)Cc3ccc(Cl)c(Cl)c3)cc2)no1,2.37%,
Cc1cc(NS(=O)(=O)c2ccc(NC(=O)Cc3ccc(Cl)cc3)cc2)no1,-2.34%,
Cc1cc(N[S+](=O)([O-])c2ccc3cc(NC(=O)Cc4ccc(Cl)c(Cl)c4)ccc3c2)no1,-4.84%,
Cc1cc(NS(=O)(=O)CCNC(=O)Cc2ccc(Cl)c(Cl)c2)no1,2.79%,
O=C(Cc1ccc(Cl)c(Cl)c1)Nc1ccc(S(=O)(=O)Nc2cncnc2)cc1,-26.7%,
Cc1cc(NS(=O)(=O)Cc2ccc(NC(=O)Cc3ccc(Cl)c(Cl)c3)cc2)no1,-0.53%,
Cc1cc(NC(=O)c2csc(NC(=O)Cc3ccc(Cl)c(Cl)c3)n2)no1,-17.8%,
O=C(Cc1ccc(Cl)c(Cl)c1)Nc1ccc(S(=O)(=O)Nc2ccn[nH]2)cc1,-18%,
Cc1cc(NS(=O)(=O)c2ccc(NC(=O)Cc3ccc4ccccc4c3)cc2)no1,-14%,
O=C(Cc1ccc(Cl)c(Cl)c1)Nc1ccc(S(=O)(=O)Nc2ccon2)cc1,-9.57%,
COc1ccc(CC(=O)Nc2ccc(S(=O)(=O)Nc3cc(C)on3)cc2)cc1C,-11.7%,
Cc1cc(NS(=O)(=O)c2ccc(NC(=O)c3ccc(Cl)c(Cl)c3)cc2)no1,-2.31%,

Compound,"activity change, negative = cytotoxicity",Potency
Cc1cc(NS(=O)(=O)c2ccc(NC(=O)Cc3cccc(Cl)c3)cc2)no1,4.81%,
Cc1cc(NS(=O)(=O)c2ccc(C(=O)NCc3ccc(Cl)c(Cl)c3)cc2)no1,9.63%,
O=C(Cc1ccc(Cl)c(Cl)c1)Nc1ccc(S(=O)(=O)Nc2ccc(C(=O)O)cc2)cc1,-7.09%,
Cc1cc(NS(=O)(=O)c2ccc(NC(=O)Cc3ccc(C)c(C)c3)cc2)no1,-2.52%,
Cc1cc(NS(=O)(=O)c2ccc(NCCc3ccc(Cl)c(Cl)c3)cc2)no1,4.6%,
Cc1cc(NS(=O)(=O)c2ccc(NC(=O)CCc3ccc(Cl)c(Cl)c3)cc2)no1,0.751%,
Cc1cc(NS(=O)(=O)c2ccc(NC(=O)C(C)(C)c3ccc(Cl)c(Cl)c3)cc2)no1,1.51%,
Cc1cc(NS(=O)(=O)c2ccc(NC(=O)Cc3ccc(Cl)c(F)c3)cc2)no1,-4.95%,
COc1ccc(CC(=O)Nc2ccc(S(=O)(=O)Nc3cc(C)on3)cc2)cc1OC,1.47%,
Cc1cc(NC(=O)c2ccc(NC(=O)Cc3ccc(Cl)c(Cl)c3)cc2)no1,-3.03%,
Cc1cc(NS(=O)(=O)c2ccc(NC(=O)Cc3ccc(Cl)c(Cl)c3)cc2)no1,-32.7%,
O=C(Cc1ccc(Cl)c(Cl)c1)Nc1ccc(S(=O)(=O)O)cc1,0.694%,
Cc1cc(NS(=O)(=O)c2ccc(NC(=O)Cc3ccc(C)c(F)c3)cc2)no1,0.152%,
O=C(Cc1ccc(Cl)c(Cl)c1)Nc1ccc(S(=O)(=O)Nc2ccccc2)cc1,-16.9%,
O=C(Cc1ccc(Cl)c(Cl)c1)Nc1ccc(S(=O)(=O)Nc2cccc(C(=O)O)c2)cc1,0.992%,
Cc1cc(NS(=O)(=O)C2CCN(C(=O)Cc3ccc(Cl)c(Cl)c3)CC2)no1,0.791%,
CCOC(=O)c1cccc(NS(=O)(=O)c2ccc(NC(=O)Cc3ccc(Cl)c(Cl)c3)cc2)c1,2.49%,
Cc1cc(NS(=O)(=O)c2ccc(NC(=O)Cc3ccc(Cl)c(Cl)c3)cc2)n(C)n1,-1.38%,
O=C(Cc1ccc(Cl)c(Cl)c1)Nc1ccc(S(=O)(=O)Nc2cccc(O)c2)cc1,-10.7%,
